Experimental data as given in PubChem BioAssay (Tox21).
Several values for one entry are separate records, joined by “and”; a condition that tells them apart may be missing. Equal values may be shown once. Results filed as inconclusive are left out. A structure can be active in one record and inactive in another. Activity calls are given as the source filed them. Unless noted, calls follow the shape of the dose curve; as a rule, active = well fitted curve in the direction sought with a large enough effect in the repeat runs; inconclusive = weak or mixed curves; inactive = no such curve, though single readings can be large; an effect the other way counts as inactive or inconclusive.

What was measured:
[1] = qHTS assay for small molecule agonists of the p53 signaling pathway (AID 651631; calls by dose curve; also: nearly all actives have a fitted effect of over 15% in size; also: potency is read from the fitted curve at half-maximal effect)
In short: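 We treat p53RE-bla HCT-116 cells with compounds for 16 h at 37 °C, add LiveBLAzer B/G FRET substrate for 2 h at room temperature, and measure fluorescence intensity.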

[2] = qHTS assay for small molecules that induce genotoxicity in human embryonic kidney cells expressing luciferase-tagged ATAD5 (AID 651632); also: nearly all actives have a fitted effect of over 15% in size; also: potency is read from the fitted curve at half-maximal effect
In short: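 Cells were seeded at 2,000 per well, dosed with compound, and incubated 16 hr at 37C in 5% CO2. Luciferase activity was then quantified after a 30 min room-temperature incubation with Amplite.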

[3] = qHTS assay for small molecule agonists of the p53 signaling pathway - cell viability (AID 651633; calls by dose curve; also: nearly all actives have a fitted effect of over 30% in size; also: potency is read from the fitted curve at half-maximal effect)
In short: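 p53RE-bla cells, seeded at 4,000 per well and rested 5 h at 37 C/5% CO2, received compounds in DMSO for 16 h at 37 C. CellTiter-Glo was then added, and luminescence was read after 30 min at room temperature to gauge cytotoxicity.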

[4] = qHTS assay for small molecules that induce genotoxicity in human embryonic kidney cells expressing luciferase-tagged ATAD5 - cell viability (AID 651634; calls by dose curve; also: nearly all actives have a fitted effect of over 25% in size)
In short: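 Cells (HEK293T, luciferase-tagged ATAD5) are seeded at 2,000 per well, dosed with compound or DMSO vehicle, and incubated 15.5 hr at 37C and 5% CO2. CellTiter-Fluor is added for 30 min before fluorescence is measured.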

[5] = qHTS assay for small molecule disruptors of the mitochondrial membrane potential - cell viability (AID 720634; calls by dose curve; also: nearly all actives have a fitted effect of over 20% in size; also: potency is read from the fitted curve at half-maximal effect)
In short: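 Cytotoxicity was measured by ATP quantitation in HepG2 wells that had first been treated with compound for 1 hr and stained with m-MPI dye; CellTiter-Glo incubation was 30 min at room temperature.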

[6] = qHTS assay to test for compound auto fluorescence at 535 nm (green) in HepG2 cells (AID 720675)
[7] = qHTS assay to test for compound auto fluorescence at 460 nm (blue) in HEK293 cells (AID 720678)
In short: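 Blue read-out at excitation 405 nm and emission 460 nm follows overnight compound exposure of HEK293 cells at 37C in 5% CO2. Activity is given as auto fluorescence equivalency to triamterene.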

[8] = qHTS assay to test for compound auto fluorescence at 590 nm (red) in HEK293 cells (AID 720679)
In short: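 Red channel, Ex/Em 540/590nm; signal expressed as equivalency to Rose Bengal sodium. HEK293, 2,000 cells/well, 10% dialyzed FBS; 23 nL compound pinned after 4-5 hr attachment; overnight 37C/5% CO2 before reading.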

[9] = qHTS assay to test for compound auto fluorescence at 535 nm (green) in HEK293 cells (AID 720680)
[10] = qHTS assay to test for compound auto fluorescence at 460 nm (blue) in HEK293 cell free culture (AID 720681)
In short: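 Test compounds were pinned into cell-free culture medium (DMEM with 10% FBS) and fluorescence was read directly at Ex/Em 405/460 nm. Signals were expressed as fluorescence equivalents of triamterene, with DMSO vehicle as control.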

[11] = qHTS assay to test for compound auto fluorescence at 590 nm (red) in HEK293 cell free culture (AID 720683)
In short: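 Tox21 10K library compounds were pinned into cell-free DMEM with 10% FBS and fluorescence was read at excitation 540 nm. Activity is expressed as Rose Bengal sodium equivalency.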

[12] = qHTS assay to test for compound auto fluorescence at 590 nm (red) in HepG2 cell free culture (AID 720684)
In short: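 Readout: intrinsic compound fluorescence at 590 nm emission after 540 nm excitation, scaled to Rose Bengal sodium. Matrix was cell-free MEM with 10% FBS; DMSO vehicle wells served as control.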

[13] = qHTS assay to test for compound auto fluorescence at 460 nm (blue) in HepG2 cell free culture (AID 720685)
In short: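 Cell-free plates of MEM plus 10% FBS received 23 nL compound or DMSO vehicle; blue-channel (405/460 nm) intensity scored against triamterene as reference fluorophore.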

[14] = qHTS assay to test for compound auto fluorescence at 535 nm (green) in HepG2 cell free culture (AID 720686)
[15] = qHTS assay to test for compound auto fluorescence at 460 nm (blue) in HepG2 cells (AID 720687)
In short: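 Cells (2,000/well in MEM with 10% FBS) attached overnight at 37 C, then were exposed to compound or DMSO for 1 hr at 37 C, 5% CO2. Fluorescence read at Ex/Em 405/460 nm, expressed as triamterene-equivalent signal.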

[16] = qHTS assay for small molecule disruptors of the mitochondrial membrane potential (AID 720635); also: potency is read from the fitted curve at half-maximal effect
In short: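 HepG2 cells (2,000/well) attached overnight at 37C, then took compound for 1 hr at 37C, 5% CO2. Mito-MPS dye was added for 30 min; fluorescence was read at 490/535 nm (monomers) and 540/590 nm (aggregates).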

[17] = qHTS assay to test for compound auto fluorescence at 535 nm (green) in HEK293 cell free culture (AID 720682)
In short: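 Green-channel intensity (Ex/Em 485/535 nm) was recorded from compound-treated wells containing only DMEM with 10% FBS. Fluorescein provided the equivalency standard.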

[18] = biological target: Glucocorticoid receptor (Homo sapiens) (UniProt P04150); assay: qHTS assay to identify small molecule agonists of the glucocorticoid receptor (GR) signaling pathway (AID 720691; active = well fitted activation curve with a large enough effect in the signal ratio in the repeat runs, not every such curve was filed as active; the % refers to the signal ratio)
Chain of Glucocorticoid receptor (Homo sapiens) (P04150 whole entry, looked up): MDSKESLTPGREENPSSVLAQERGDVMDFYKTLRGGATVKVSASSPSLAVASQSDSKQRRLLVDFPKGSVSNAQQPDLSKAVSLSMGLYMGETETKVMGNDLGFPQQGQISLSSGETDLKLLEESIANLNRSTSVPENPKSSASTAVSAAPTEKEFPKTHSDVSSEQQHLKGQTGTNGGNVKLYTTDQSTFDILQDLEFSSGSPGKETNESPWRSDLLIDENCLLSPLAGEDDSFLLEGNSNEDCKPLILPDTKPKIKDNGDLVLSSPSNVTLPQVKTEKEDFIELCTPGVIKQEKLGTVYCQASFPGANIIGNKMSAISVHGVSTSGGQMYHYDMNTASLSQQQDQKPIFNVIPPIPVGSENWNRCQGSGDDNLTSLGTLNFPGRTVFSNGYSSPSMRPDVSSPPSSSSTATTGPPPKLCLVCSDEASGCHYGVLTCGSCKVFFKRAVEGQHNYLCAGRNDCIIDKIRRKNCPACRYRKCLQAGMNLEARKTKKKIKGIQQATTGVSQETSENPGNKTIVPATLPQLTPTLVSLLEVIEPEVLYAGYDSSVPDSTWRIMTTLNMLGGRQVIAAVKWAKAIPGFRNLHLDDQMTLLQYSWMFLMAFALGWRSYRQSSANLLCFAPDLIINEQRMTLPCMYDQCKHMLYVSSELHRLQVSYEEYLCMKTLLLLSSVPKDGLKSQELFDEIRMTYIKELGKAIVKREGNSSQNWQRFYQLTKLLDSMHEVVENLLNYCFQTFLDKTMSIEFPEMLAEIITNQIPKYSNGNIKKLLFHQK
In short: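 Steps: seed GR-bla HeLa cells, incubate 4 h at 37 C/5% CO2; pin-transfer DMSO-dissolved compounds; incubate 18 h at 37 C; add LiveBLAzer B/G FRET substrate; after 2 h at room temperature, measure fluorescence.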

[19] = biological target: Glucocorticoid receptor (Homo sapiens) (UniProt P04150); assay: qHTS assay to identify small molecule antagonists of the glucocorticoid receptor (GR) signaling pathway (AID 720692; active = well fitted inhibition curve with a large enough effect in the signal ratio in the repeat runs, not every such curve was filed as active; the % refers to the signal ratio; also: potency is read from the fitted curve at half-maximal effect)
In short: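 Antagonism was scored as loss of dexamethasone-driven (5 nM final) reporter signal in HeLa cells bearing a glucocorticoid response element–beta-lactamase construct, after 18 h compound exposure at 37 C and 2 h FRET substrate loading.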

[20] = qHTS assay to test for compound auto fluorescence at 590 nm (red) in HepG2 cells (AID 720674)
In short: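 Intrinsic compound fluorescence in the red window (Ex/Em 540/590 nm) is measured in attached HepG2 cells exposed for 1 hr, DMSO vehicle as baseline, benchmarked to Rose Bengal sodium.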
% is scaled to controls: 0 for no effect and ±100 for the full control effect.

CCCCCCCCCCCO
inactive and 61.1 µM (active): Potency [3]
inactive: Potency [1] | Potency [2] | Potency [4] | Potency [5] | Potency [6] | outcome [7] | Potency [8] | Potency [9] | outcome [10] | Potency [11] | Potency [12] | outcome [13] | Potency [14] | outcome [15]

Cc1cccc([N+](=O)[O-])c1C
inactive: Potency [1] | Potency [2] | Potency [3] | Potency [4] | Potency [5] | Potency [16] | Potency [6] | outcome [7] | Potency [8] | Potency [9] | outcome [10] | Potency [17] | Potency [11] | Potency [12] | outcome [13] | Potency [14] | outcome [15]

Cc1cccc(N(C)C(=S)Oc2ccc3ccccc3c2)c1
active: Potency [5] 17.2 µM
inactive and 21.7 µM (active): Potency [16]
inactive: Potency [1] | Potency [2] | Potency [4] | Potency [6] | outcome [7] | Potency [8] | Potency [9] | outcome [10] | Potency [17] | Potency [11] | Potency [12] | fluorescence, % of fluorescent control [13] -0.0096% [at 18.6 µM] | Potency [14] | outcome [15] | Potency [18] | Potency [19]
inactive and 17.2 µM (active): Potency [3]

C#C[C@]1(O)CC[C@H]2[C@@H]3CCc4cc(OC)ccc4[C@H]3CC[C@@]21C
inactive: Potency [1] | Potency [2] | Potency [3] | Potency [4] | Potency [5] | Potency [20] | Potency [6] | outcome [7] | outcome [10] | Potency [12] | outcome [13] | Potency [14] | outcome [15] | Potency [18]
active: Potency [16] 19.3 µM

Nc1ncnc2nc[nH]c12
inactive: Potency [1] | Potency [2] | Potency [3] | Potency [4] | Potency [5] | Potency [20] | Potency [6] | outcome [7] | Potency [9] | outcome [10] | Potency [17] | Potency [11] | Potency [12] | outcome [13] | Potency [14] | outcome [15] | Potency [18] | Potency [19]

C[C@]12CCC(=O)C=C1CC[C@@H]1[C@@H]2C(=O)C[C@@]2(C)[C@H]1CC[C@]2(O)C(=O)CO
active: Potency [19] 9.52 µM and 6.92 µM
inactive: Potency [1] | Potency [2] | Potency [3] | Potency [4] | Potency [5] | outcome [7] | Potency [9] | outcome [10] | Potency [17] | Potency [11] | Potency [12] | outcome [13] | Potency [14] | outcome [15]

CC(C)Oc1ccc2c(=O)c(-c3ccccc3)coc2c1
active: Potency [2] 1.19 µM and 2.66 µM
inactive: Potency [1] | Potency [3] | Potency [4] | Potency [5] | Potency [20] | Potency [6] | outcome [7] | Potency [8] | outcome [10] | Potency [17] | Potency [12] | outcome [13] | Potency [14] | outcome [15] | Potency [18]

CN(C)CCC=C1c2ccccc2CCc2ccccc21
active: Potency [1] 61.1 µM
inactive: Potency [2] | Potency [3] | Potency [4] | Potency [5] | Potency [20] | Potency [6] | outcome [7] | Potency [8] | outcome [10] | Potency [17] | Potency [12] | outcome [13] | Potency [14] | outcome [15] | Potency [18]

CC(C)=CCC/C(C)=C\CO
inactive: Potency [1] | Potency [2] | Potency [3] | Potency [4] | Potency [5] | outcome [7] | Potency [9] | outcome [10] | Potency [17] | Potency [12] | outcome [13] | Potency [14] | outcome [15] | Potency [18] | Potency [19]

CC(C)(C)NC(=O)[C@H]1CC[C@H]2[C@@H]3CC[C@H]4NC(=O)C=C[C@]4(C)[C@H]3CC[C@]12C
inactive: Potency [1] | Potency [2] | Potency [3] | Potency [4] | Potency [5] | Potency [16] | Potency [20] | outcome [7] | Potency [8] | outcome [10] | Potency [17] | Potency [11] | Potency [12] | outcome [13] | Potency [14] | outcome [15] | Potency [18] | Potency [19]

Nc1ccc(S(=O)(=O)Nc2cnc3ccccc3n2)cc1
inactive: Potency [1] | Potency [2] | Potency [3] | Potency [4] | Potency [5] | Potency [16] | Potency [20] | Potency [6] | outcome [7] | Potency [9] | outcome [10] | Potency [17] | Potency [11] | Potency [12] | outcome [13] | Potency [14] | outcome [15] | Potency [18] | Potency [19]

c1ccncc1
inactive: Potency [1] | Potency [2] | Potency [3] | Potency [4] | Potency [5] | Potency [20] | outcome [7] | Potency [8] | Potency [9] | outcome [10] | Potency [11] | Potency [12] | outcome [13] | Potency [14] | outcome [15]

CC(=O)c1ccccn1
inactive: Potency [1] | Potency [2] | Potency [3] | Potency [4] | Potency [5] | Potency [20] | outcome [7] | Potency [8] | outcome [10] | Potency [17] | Potency [12] | outcome [13] | Potency [14] | outcome [15]

CCC(C)(O)CCCC(C)C (stereo unspecified)
inactive: Potency [1] | Potency [2] | Potency [3] | Potency [4] | Potency [5] | Potency [16] | Potency [20] | Potency [6] | outcome [7] | Potency [8] | Potency [9] | outcome [10] | Potency [17] | Potency [11] | Potency [12] | outcome [13] | Potency [14] | outcome [15] | Potency [18] | Potency [19]

C[C@]12CC[C@H]3[C@@H](CCC4=CC(=O)CC[C@@]43C)[C@@H]1CC[C@@H]2C(=O)CO
inactive: Potency [1] | Potency [2] | Potency [3] | Potency [4] | Potency [5] | Potency [6] | outcome [7] | outcome [10] | Potency [12] | outcome [13] | Potency [14] | outcome [15] | Potency [18]
active: Potency [19] 811 nM and 977 nM
